# Measurements published in PubChem BioAssay AID1053143 (Broad Institute, 2014).
# Hit rate of the full screen: of about 3,400 compounds, about 120 (3.5%) were called active. These entries were drawn from the full list. Results with a measured potency or affinity are listed apart. Values without a mark were called inactive. No rule for the calls is given here.
# Experiment: viability loss in HepG2 hepatoma cells – cell-based, ATP luminescence, cherry-pick, activator set 2, cytotoxicity control, dose response (AID 1053143)
# Conditions: CellTiter-Glo ATP luminescence, 72 h; series mostly up to 26 µM
row,Compound,"activity change, negative = cytotoxicity"
1,Cc1ccc(OCC(=O)Nc2ccccc2[N+](=O)[O-])c(Br)c1,inactive
2,O=c1c2ccccc2oc2cc(NCCCN3CCOCC3)ccc12,inactive
3,O=c1c2ccccc2oc2cc(-c3ccc4cc[nH]c4c3)ccc12,inactive
4,Cc1ccccc1Nc1nc(N)nc(-c2oc3ccccc3c2C)n1,inactive
5,Nc1ccccc1-c1nc2ccccc2s1,inactive
6,Nc1nc(CSc2ccccn2)nc(Nc2ccccc2)n1,inactive
7,Nc1ccccc1-c1nc2ccccc2[nH]1,inactive
8,Cc1ccc(C)c(Nc2nc(N)c3ccccc3n2)c1,inactive
9,Cc1ccc(-c2nc(Nc3ccccc3)n[nH]2)cc1,inactive
10,COc1ccc(-c2c3c(nc4sc(C(=O)Nc5ccccc5)c(N)c24)CCC3)cc1,inactive
11,CN(CC(=O)Nc1cccc(F)c1)C(=O)CCNC(=O)c1ccco1,inactive
12,CCOC(=O)c1ccc(S(=O)(=O)NCCNCc2ccccc2)cc1,inactive
13,CCOC(=O)C1CCN(C(=O)c2cc3cc(C)ccc3[nH]2)CC1,inactive
14,COC(=O)c1ccc2[nH]c(C3(O)CCCCC3)c(C)c2c1,inactive
15,CC(C)c1ccc(N=C2N=C(N)c3ccccc32)cc1,inactive
16,Cc1ccc(-c2noc(CSc3ccccc3)n2)cc1,inactive
17,COc1ccc(NC(=O)c2ccc3c(c2)N(C)CCS3)cc1,inactive
18,CCOc1ccc(NC(=O)c2ccc3c(c2)N(C)CCS3)cc1,inactive
19,Cc1ccc(NC(=O)Nc2cnc3ccccc3c2)cc1,inactive
20,c1ccc(-c2nc(-c3ccc(-c4ccon4)s3)no2)cc1,inactive
21,CCCC(=O)N=C1SC2CS(=O)(=O)CC2N1c1ccc(-c2nc3ccc(C)cc3s2)cc1 (stereo not given),-6.16% [at 6 µM]
22,O=c1c2c3c(sc2nc2n1CCCCC2)CCCC3,inactive
23,O=C(Nc1ccc(NC(=O)c2ccco2)nc1)c1cccc(F)c1,inactive
24,Cc1ccc2cc(NC(=O)c3cccc(F)c3)ccc2n1,inactive
25,O=C(CCc1ccccc1)Nc1ccc(NC(=O)c2ccco2)nc1,inactive

row,Compound,"activity change, negative = cytotoxicity"
1,O=C(Cc1ccccc1)Nc1ccc(NC(=O)c2ccco2)nc1,inactive
2,CC(=O)Nc1ccc2c(c1)C(=Nc1cccc(C)c1)c1ccccc1-2,inactive
3,C/C(=N\OC(=O)Nc1ccc(Cl)cc1)c1ncc(C(F)(F)F)cc1N1CCOCC1,inactive
4,O=C(CSc1nnc(-c2cccnc2)o1)Nc1ccccc1F,inactive
5,O=C(CSc1nnc(-c2ccccn2)o1)Nc1ccccc1F,inactive
6,CCOc1nc(N2CCOCC2)nc(C)c1[N+](=O)[O-],inactive
7,Cc1ccc(NC(=O)c2ccc(F)cc2F)cc1,inactive
8,c1ccc(-c2ccc(-c3ccccn3)s2)nc1,inactive
9,c1ccc(-c2nnc(-c3ccccn3)nn2)nc1,inactive
10,COc1cccc(-c2nnc(-c3ccc4ccccc4c3)o2)c1,inactive
11,Cc1ccc2oc(-c3cccc(NC(=O)c4ccccn4)c3)nc2c1,inactive
12,COc1ccc(-c2nnc(-c3ccc(C)cc3)o2)cc1,inactive
13,COC(=O)c1ccc(-c2nc3ccc(C)cc3o2)cc1,inactive
14,COC(=O)CSc1nc2ccccc2c(=O)n1C,inactive
15,COc1cc(CO)ccc1OCc1ccc(Cl)nc1,inactive
16,Clc1ccccc1OCc1nc(-c2ccccn2)no1,inactive
17,Cn1c(SCC(=O)c2ccccc2)nnc1-c1ccco1,inactive
18,Cc1cc(C(=O)COC(=O)c2cccc(S(=O)(=O)N(C)C)c2)c(C)n1CC1CCCO1 (stereo not given),inactive
19,CC(C)Oc1ccc(C(=O)OCC(=O)c2ccc[nH]2)cc1,inactive
20,COC(=O)CSC(C(=O)Nc1ccc(C)c(C)c1)c1ccccc1 (stereo not given),inactive
21,CCCc1nc2c3ccccc3ccn2c1Cc1ccccc1,inactive
22,COc1ccc2[nH]c3c(=O)n(CCc4ccccc4)cnc3c2c1,inactive
23,Nc1ccc(C(=O)OCCc2ccccc2)cc1,inactive
24,O=C(Nc1ccc(Cl)cn1)c1ccc2nccnc2c1,inactive
25,O=C(Nc1ccc(Cl)cn1)c1ccccc1F,inactive

row,Compound,"activity change, negative = cytotoxicity"
1,OCC1OC(n2ccc3c(SCc4ccccc4)ncnc32)C(O)C1O (stereo not given),-7.9% [at 6 µM]
2,Cc1cc(N2CCOCC2)nc2cc(O)ccc12,inactive
3,O=C1c2ccccc2NC(c2ccc(-c3cccs3)o2)N1O (stereo not given),inactive
4,c1cnc(SCCCOc2ccc3ccccc3c2)nc1,inactive
5,Cc1ccc(NC(=O)CCC(=O)c2cccs2)cc1,inactive
6,C=CCNc1nc(-c2ccc3c(c2)OCCO3)cs1,inactive
7,O=c1oc(CCCO)cc2ccc(/C=C/c3cccc([N+](=O)[O-])c3)cc12,inactive
8,CN1CCCN(C(=O)c2cc(-c3cccc4ccccc34)nc3ccccc23)CC1,inactive
9,COc1ccc(NC(=O)c2cc(-c3ccco3)on2)cc1,inactive
10,CC(C)c1cc(C(=O)NCCc2ccccc2)no1,inactive
11,O=C(Nc1cccnc1Cl)c1cc(-c2ccco2)on1,inactive
12,O=C(Nc1ccc(F)c(Cl)c1)c1cc(-c2ccco2)on1,inactive
13,COc1ccc2cc(-c3ccccc3)c(=O)oc2c1,inactive
14,Cc1ccc(C)c(OCc2cc(C(=O)N3CC[C@H](O)C3)no2)c1,inactive
15,COC(=O)C1=C(N)Oc2c(oc(CO)cc2=O)C1c1ccc(F)cc1 (stereo not given),inactive
16,Fc1ccc(SCCc2ccccn2)cc1,inactive
17,CCOC(=O)C1CCN(C(=O)C(CC)c2ccccc2)CC1 (stereo not given),inactive
18,CCOC(=O)C1CCN(C(=O)/C=C/c2ccccc2)CC1,inactive
19,O=C(Nc1cccc(-c2ccc(N3CCOCC3)nn2)c1)c1cccc(Cl)c1,inactive
20,Cc1ccc(C(=O)Nc2cccc(-c3ccc(N4CCOCC4)nn3)c2)cc1,inactive
21,Fc1ccc(/C=C/c2nnc(-c3cccs3)o2)cc1,inactive
22,O=C(C=NNc1ccccc1)c1ccccc1,inactive
23,CCC(C)C(=O)Nc1nnc(-c2cccs2)s1 (stereo not given),inactive
24,O=C(Nc1ccc(Cl)cc1Cl)c1ccc2c(c1)OCCO2,inactive
25,O=C(Nc1cccnc1Cl)c1cc2ccccc2o1,inactive

row,Compound,"activity change, negative = cytotoxicity"
1,NC(=O)c1ccccc1NC(=O)c1ccc2c(c1)OCO2,inactive
2,O=C(Nc1cccnc1)c1ccc(Oc2ccccc2)cc1,inactive
3,O=C(Nc1ncccc1O)c1ccc2ccccc2c1,inactive
4,O=C(Nc1ccccc1F)c1ccc2c(c1)OCO2,inactive
5,O=C(Nc1cccc([N+](=O)[O-])c1)c1ccc2c(c1)OCCO2,inactive
6,O=C(Nc1ncccc1Cl)c1cc2ccccc2o1,inactive
7,CC(=O)Oc1ccc(Oc2ccc(-c3noc(C)n3)cc2)cc1,inactive
8,CSc1nnc(NC(=O)c2ccc(S(=O)(=O)N(C)C)cc2)s1,inactive
9,CN(C)c1ccc(-c2nnc(-c3cccs3)o2)cc1,inactive
10,CCN(CC)C(=O)C1CCN(Cc2cn(C)nc2-c2ccc(Oc3ccccc3)cc2)CC1,inactive
11,COc1ccc(-c2[nH]ncc2CNC(C)c2ccccc2Cl)cc1F (stereo not given),inactive
12,O=C(O)c1ccccc1-c1ccccc1C(=O)NNc1ccccc1,inactive
13,O=C(N/N=C/c1ccc(N2CCOCC2)cc1)c1ccccn1,inactive
14,O=C(COC(=O)c1ccc(F)c(S(=O)(=O)N2CCCCC2)c1)NCc1ccc(F)cc1,inactive
15,Oc1ccc(-c2csc(Nc3ccc4c(c3)OCO4)n2)c(O)c1,inactive
16,Oc1ccc(-c2csc(Nc3ncccn3)n2)c(O)c1,inactive
17,O=C(/C=C\Nc1ccc2c(c1)OCO2)c1ccc2c(c1)OCO2,inactive
18,Fc1ccccc1-c1nc(-c2ccccc2)no1,inactive
19,Fc1ccccc1-c1nc(-c2ccncc2)no1,inactive
20,S=C(c1ccc(-c2cccc(Cl)c2)o1)N1CCCCC1,inactive
21,COc1ccc(/C=C/C(=O)c2ccc[nH]2)cc1OC,inactive
22,Cc1ccc(Cc2c(-c3cccc(Cl)c3)nc3ccc(Br)cn23)cc1,inactive
23,COc1ccc(C2=NN(C(=O)c3ccccc3C(=O)O)C(c3ccccc3O)C2)cc1 (stereo not given),inactive
24,CC(=O)N1N=C(c2ccccc2)CC1c1cn(C)c2ccccc12 (stereo not given),inactive
25,O=c1oc2ccccc2cc1-c1nnc(NCc2ccco2)s1,inactive

row,Compound,"activity change, negative = cytotoxicity"
1,Cc1cc(OCc2cc(C(=O)N(C)C3CCOC3)no2)cc(C)c1Cl (stereo not given),inactive
2,Nc1c(C(=O)Nc2ccc3c(c2)OCCO3)nnn1Cc1cccc(Cl)c1,inactive
3,C(/CCc1ccccc1)=N\Nc1nc2ccccc2[nH]1,inactive
4,Cc1ccccc1-c1cc(-c2ccccc2O)n[nH]1,inactive
5,Oc1ccccc1-c1cc(-c2ccc(F)cc2)n[nH]1,inactive
6,O=[N+]([O-])c1ccc2nc(-c3ccccc3[N+](=O)[O-])[nH]c2c1,inactive
7,Oc1ccc(Br)cc1-c1cc(-c2ccccc2F)[nH]n1,inactive
8,CC(C)(C)NC(=O)c1cccc(NC(=O)c2cccc(O)c2)c1,inactive
9,CCC(=O)Nc1cc(NC(=O)CSc2ncc(-c3ccc(F)cc3)n2Cc2ccco2)ccc1C,inactive
10,O=C(CSc1nncs1)NC(=O)Nc1ccc2c(c1)OCCO2,inactive
11,CC(C)NC(=O)c1cc(-c2cccs2)on1,inactive
12,Cc1ccc(NC(=O)c2cc(-c3cccs3)on2)cc1C,inactive
13,CCOC(=O)c1ccc(NC(=O)C2CC3CCC2C3)cc1 (stereo not given),inactive
14,CCOc1ccc(C(=O)Nc2ccc3[nH]ncc3c2)cc1,inactive
15,CCOc1ccc(C(=O)NC2CCCCCCC2)cc1,inactive
16,O=C(Nc1ccc2ccccc2n1)c1ccccc1Cl,inactive
17,Cn1c(CCNC(=O)c2ccco2)nc2cc(NC(=O)c3ccco3)ccc21,inactive
18,O=C(Nc1nc2cc3c(cc2s1)OCCO3)C1CCCCC1,inactive
19,O=C(Nc1nc2ccc(F)cc2s1)c1cccs1,inactive
20,COc1ccc2nc(NC(=O)c3ccccc3O)sc2c1,inactive
21,CC(C)(C)C(=O)Nc1nc2cc3c(cc2s1)OCO3,inactive
22,CN(C)S(=O)(=O)c1ccc2nc(NC(=O)c3cccnc3)sc2c1,inactive
23,Cc1ccc(C(=O)Nc2nc3ccc(Cl)cc3s2)o1,inactive
24,CC(=O)Nc1nc2cc3c(cc2s1)OCCO3,inactive
25,O=C(Nc1nc2cc3c(cc2s1)OCO3)C1CCCCC1,inactive
